An excerpt weighted towards active compounds, which were near 7.6% of everything screened.
SW480 rerep: inducers of DNA re-replication in SW480 colon cancer cells; SW480 DNA re-replication, Hoechst DNA content imaging, 48 h; Potency, µM (top dose mostly 46.1 µM), for inactives: top-dose re-replication activation, actives largely listed as activators; 340,000 tested, 1.8% active; AID 624297; also: potency is read from the fitted curve at half-maximal effect; % of control where 0% means no effect; nearly all actives have a fitted effect of over 55% in size
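Image-based DNA-content assay: after two days of treatment, nuclei were labelled with the DNA dye Hoechst and imaged, and hits were compounds raising the count of nuclei showing high fluorescence intensity.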
MCF10A rerep: inducers of DNA re-replication in MCF 10A breast cells | MCF 10A DNA re-replication, Hoechst nuclear intensity, 48 h | AID 624296 | Potency, µM (highest dose often 46.1 µM), without a hit: at the highest dose activity, positive = re-replication, most hits filed as activators | 350,000 tested, 2.9% active; also: potency is read from the fitted curve at half-maximal effect; % of control where 0% means no effect; nearly all actives have a fitted effect of over 50% in size
KB-3-1 tox: kills parental KB-3-1 adenocarcinoma cells; Potency, µM (titrated, usually from 46.1 µM), usual class: cytotoxic; 400,000 tested, 1.4% active; KB-3-1 viability, CellTiter-Glo ATP luminescence, 72 h; also: potency is read from the fitted curve at half-maximal effect; % is scaled to controls: 0 for no effect and ±100 for the full control effect; nearly all actives have a fitted effect of over 60% in size
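Cells are dispensed, compounds pinned in, plates held at 37 °C for 72 h, then CellTiter-Glo is added and luminescence read after 10 minutes. Cell line: parental KB-3-1 in phenol-red-free DMEM, 10% FBS.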
hERG WT inh: inhibitors of human wildtype KCNH2 potassium channel | U2OS, BacMam KCNH2, thallium flux FluxOr; hits give low values | Q12809 | 340,000 tested, 0.37% active | activity change, % at 1.84 µM;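 active = maximum activity change below -70%; inconclusive = maximum activity change between -70% and -50%; inactive = maximum activity change above -50%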; also: % is scaled to controls: 0 for no effect and ±100 for the full control effect
Target sequence (Q12809 whole entry, looked up): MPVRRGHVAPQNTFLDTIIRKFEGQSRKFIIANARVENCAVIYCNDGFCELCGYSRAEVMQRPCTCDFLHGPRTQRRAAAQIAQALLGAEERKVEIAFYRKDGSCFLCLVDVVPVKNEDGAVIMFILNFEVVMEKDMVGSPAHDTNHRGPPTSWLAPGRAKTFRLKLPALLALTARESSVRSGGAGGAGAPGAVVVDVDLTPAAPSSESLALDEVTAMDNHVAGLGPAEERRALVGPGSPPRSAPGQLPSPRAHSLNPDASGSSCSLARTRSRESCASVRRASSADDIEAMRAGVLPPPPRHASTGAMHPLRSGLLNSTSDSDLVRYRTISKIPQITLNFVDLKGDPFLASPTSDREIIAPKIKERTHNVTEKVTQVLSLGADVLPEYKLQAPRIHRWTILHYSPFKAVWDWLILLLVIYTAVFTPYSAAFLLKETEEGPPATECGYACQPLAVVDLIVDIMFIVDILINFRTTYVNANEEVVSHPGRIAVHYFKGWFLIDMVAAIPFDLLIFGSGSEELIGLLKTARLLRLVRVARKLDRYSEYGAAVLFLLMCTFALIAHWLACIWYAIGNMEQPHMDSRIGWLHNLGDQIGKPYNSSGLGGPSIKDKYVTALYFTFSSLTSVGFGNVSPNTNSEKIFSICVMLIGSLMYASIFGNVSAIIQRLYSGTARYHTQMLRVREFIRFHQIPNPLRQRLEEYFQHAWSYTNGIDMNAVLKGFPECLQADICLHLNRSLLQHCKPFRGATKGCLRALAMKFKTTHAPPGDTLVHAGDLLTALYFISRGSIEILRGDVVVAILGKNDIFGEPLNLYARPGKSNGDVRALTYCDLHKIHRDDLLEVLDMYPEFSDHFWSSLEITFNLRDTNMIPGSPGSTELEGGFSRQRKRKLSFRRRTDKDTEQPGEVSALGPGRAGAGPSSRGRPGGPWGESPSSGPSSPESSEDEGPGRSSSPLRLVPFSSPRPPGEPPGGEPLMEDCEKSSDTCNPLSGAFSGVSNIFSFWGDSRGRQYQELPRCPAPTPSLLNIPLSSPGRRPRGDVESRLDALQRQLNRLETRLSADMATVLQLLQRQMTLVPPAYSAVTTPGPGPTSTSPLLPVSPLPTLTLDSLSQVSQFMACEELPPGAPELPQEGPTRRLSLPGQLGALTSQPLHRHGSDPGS
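U2OS cells transduced with wild-type KCNH2 virus are loaded with FluxOr dye for 45 min, and thallium flux is measured in kinetic reads before and after stimulation buffer. Rate constants are normalized to DMSO controls.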
KB-V1 MDR tox: kills drug-selected multidrug resistant KB-V1 cells; KB-V1 MDR cells viability, CellTiter-Glo, 72 h; Potency, µM (series often up to 46.1 µM), hits mostly cytotoxic; 400,000 tested, 3.4% active; also: potency is read from the fitted curve at half-maximal effect; % is scaled to controls: 0 for no effect and ±100 for the full control effect; nearly all actives have a fitted effect of over 60% in size
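Potencies derive from concentration-effect curves fitted to normalized luminescence (CellTiter-Glo) of KB-V1 cells treated for 72 h at 37 degrees C in phenol-red-free DMEM containing 10% FBS.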
KCNH2 3.1 inh: KCNH2 3.1 (human) potassium channel inhibition | U2OS KCNH2 3.1, thallium flux FluxOr; hits give low values | activity change, % (tested at about 1.8 µM) | 340,000 tested, 0.95% active;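 active = maximum activity change below -70%; inconclusive = maximum activity change from -70% to -50%; inactive = maximum activity change above -50%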;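 also: thallium influx rate constant from kinetic fluorescence after stimulation buffer; % is scaled to controls: 0 for no effect and ±100 for the full control effect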
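Channel expression came from 3.1 mutant virus (1.77 x 10^8 /mL) applied to suspended U2OS cells for 4 h. Flux was tracked with FluxOr dye plus Red40 quencher, and kinetic rate constants normalized to controls.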
* hit, by the source's call; i = inactive; u = inconclusive; x = no result shown; ! = repeats disagree. Unless noted, calls follow the shape of the dose curve; as a rule, active = well fitted curve in the direction sought with a large enough effect; inconclusive = small, poorly fitted or top-dose-only effect, or another doubt; inactive = no such curve, though single readings can be large; an effect the other way counts as inactive or inconclusive.

SMILES	SW480 rerep	MCF10A rerep	KB-3-1 tox	hERG WT inh	KB-V1 MDR tox	KCNH2 3.1 inh
CN(CC(=O)Nc1ccc(S(=O)(=O)N2CCCC2)cc1)CC(=O)Nc1ccc(F)c(F)c1F	-4.2%	5.7%	i	-5.4	u	-39.4
COc1cc(C2CC(=O)c3cnc(N4CCN(Cc5ccccc5)CC4)nc3C2)cc(OC)c1OC (stereo not given)	2.91µM*	13µM*	5.8µM*	5.8	u	6.8
CCC(Sc1nc2cc(OC)c(OC)cc2c(=O)n1Cc1ccco1)C(=O)NCCOC (stereo not given)	-12.7%	0.0%	i	-2.5	i	-14.0
CCOc1ccc2nc(NCCNC(=S)NCCCN(C)C)c(C#N)cc2c1	16.4µM*	11.6µM*	i	1.8	i	-6.1
Cc1ccc(NC2=C/C(=N/S(=O)(=O)c3cccs3)c3ccccc3C2=O)cc1	u	8.2µM*	2.31µM*	0.3	u	5.7
Cc1c(NC2=CC(=O)CC(C)(C)C2)ccc([N+](=O)[O-])c1C	2.3%	-9.1%	i	1.0	u	-104.1*
COc1cccc(/C=N/Nc2ccc(C(=O)O)cc2)c1O	-8.4%	-1.3%	16.4µM*	7.1	u	-1.6
Cc1nc([N+](=O)[O-])c(Sc2nc3ccc([N+](=O)[O-])cc3[nH]2)n1Cc1ccccc1	u	18.4µM*	i	11.8	i	-3.5
COc1ccc(C2=NS(=O)(=O)N(C)C(C(=O)N3CCc4ccccc4C3)=C2)cc1OC	14.0%	-2.3%	u	-4.4	u	7.1
O=C(c1ccc2nc[nH]c2c1)N1CCN(c2cccc(C(F)(F)F)c2)CC1	u	0.0%	i	10.7	i	x
COc1ccc(C(O)c2nc(/C=C/c3ccc(C(F)(F)F)cc3)cs2)cc1 (stereo not given)	x	x	i	x	u	x
Cc1cc(Cl)ccc1OC(C)C(=O)Nc1ccc([N+](=O)[O-])cn1 (stereo not given)	-6.0%	u	i	-124.7*	u	-94.3*
COc1ccc(NC(=O)CN2C(=O)C(C)Oc3ccccc32)c(OC)c1 (stereo not given)	-15.3%	1.2%	i	8.2	16.4µM*	-4.8
O=C(c1ccc(NS(=O)(=O)c2cccs2)cc1)N1CCOCC1	-3.6%	-4.3%	i	-23.3	i	-4.2
CC(NC(=O)C(Cc1ccccc1)N1C(=O)C2C3CCC(C3)C2C1=O)c1ccccc1 (stereo not given)	1.1%	-2.0%	i	2.8	7.31µM*	2.0
CC(C)(C)NCc1cccn1-c1sc2c(c1C#N)CCCC2	-3.2%	12.1%	i	-7.1	16.4µM*	3.6
COC(=O)c1ccc(NC(=O)COc2ccccc2C(=O)Nc2ccccc2)cc1	x	x	i	x	i	x
O=c1oc(-c2cccs2)nc2sc3c(c12)CCCC3	u	18.4µM*	i	-12.0	i	-7.8
Cc1cc2c(cc1NC(=O)c1ccc(C(C)(C)C)cc1)n(C)c(=O)c(=O)n2C	x	x	i	x	u	x
CC(=O)Nc1cccc(-c2ccnc3c2CC(C)(C(=O)NCc2cccs2)O3)c1 (stereo not given)	x	x	3.26µM*	x	i	x
Cc1ccc(Nc2c(-c3ccccc3)nc3cnccn23)cc1	16.9%	23.1µM*	i	-1.3	i	-4.5
O=C(O)C1CCCN1C(=O)Nc1ccc(Cl)cc1 (stereo not given)	0.7%	u	i	-21.6	i	-37.1
COc1ccccc1NC(=O)Cn1nnc(C(=O)NCc2cccs2)c1N	u	1.16µM*	2.06µM*!	15.4	5.8µM*	5.5
COc1ccc(C(=O)NC2CCCc3c2cnn3-c2cc(F)cc(F)c2)c(OC)n1 (stereo not given)	-1.3%	u	i	-12.6	i	17.5
Cc1ccc(SC(CC(=O)c2ccc(F)cc2)C(=O)O)cc1 (stereo not given)	-2.6%	u	i	-32.9	i	7.5
SMILES	SW480 rerep	MCF10A rerep	KB-3-1 tox	hERG WT inh	KB-V1 MDR tox	KCNH2 3.1 inh
CN(Cc1cccs1)C(=O)COc1cccc(-n2cnnn2)c1	-2.1%	2.4%	i	-78.3*	i	-14.7
COc1ccc(OCCNC(=O)CSc2ccc(C(F)(F)F)cc2[N+](=O)[O-])cc1	3.3%	1.6%	i	2.5	i	4.0
COc1cc(N=Nc2ccccc2C(=O)O)ccc1O	0.8%	18.4µM*	i	-5.4	i	0.3
Nc1cc(-c2ccc(Cl)cc2)nn1-c1ccccc1	-0.6%	-24.7%	i	6.7	i	8.2
O=[N+]([O-])c1ccc(CSc2nnc3ccccn23)cc1	-7.9%	0.5%	i	3.8	u	-4.1
CCCCCCCCNC(=O)c1cnsn1	0.517µM*	-1.4%	i	i	i	2.1
O=C(CNC(=S)N(Cc1ccccc1)Cc1cccnc1)N1CCOCC1	0.0%	-2.7%	i	5.9	i	1.4
O=[N+]([O-])c1ccc(C(O)CN=Cc2ccc(O)cc2O)cc1 (stereo not given)	9.8%	16.4µM*	i	-7.0	i	2.2
CCN(CC)C(=O)CSc1nc2c(c(=O)n(C)c(=O)n2C)n1Cc1ccccc1	x	x	i	x	i	x
COc1cc(C(=O)OCC#N)ccc1OCc1c(C)noc1C	10.3µM*	4.11µM*	u	0.7	u	-6.7
CCc1c(C(=O)NCCc2ccc(OC)c(OC)c2)[nH]c(C)c1C(C)=O	-0.5%	19.4%	i	-5.7	14.6µM*	-0.8
CC1(C)C2CCC(C2)C1C/C=N/NC(N)=S (stereo not given)	1.4%	26.0%	i	-1.0	i	-2.9
Cc1ccc(NC(=O)c2ccc(Cl)cc2[N+](=O)[O-])nc1	3.66µM*	u	5.8µM*	-11.2	u	1.6
Cc1ccc(C(=O)Nc2cccc(S(=O)(=O)N(C)c3ccccc3)c2)o1	-1.4%	6.8%	i	-15.6	16.4µM*	-19.0
COc1ccc(C2=CC(=O)C[C@H](c3ccc4c(c3)OCO4)C2)cc1	-12.3%	u	i	0.9	i	8.8
COc1ccc(NC(=O)c2cc(-c3ccccc3Cl)on2)cc1	-2.8%	2.8%	i	-12.3	u	-18.8
Cc1cccc(-n2ncc3c(NC(C)C)ncnc32)c1	-2.0%	6.0%	i	0.7	i	20.8
O=S(=O)(CC(CN1CCCC1)N1CCCC1)c1ccc2ccccc2c1 (stereo not given)	10.3µM*	11.6µM*	11.6µM*	4.0	u	2.5
COc1ccc(-n2c(C)nc3cc(C(=O)NCCN4CCOCC4)ccc32)cc1	-7.5%	0.8%	i	-183.5*	i	2.8
COc1ccc(NC(=S)NCCC2=CCCCC2)cc1OC	3.7%	-0.2%	i	-9.7	i	-2.1
CC(=O)Nc1ccc(S(=O)(=O)N2c3ccccc3NC(=O)CC2C)c(Cl)c1 (stereo not given)	21.4%	u	i	-4.0	i	-2.9

Compound activity from PubChem.
